Compound activity as filed in PubChem BioAssay.
MITF inh – MITF inhibitors, primary screen, biochemical, AlphaScreen, human | Microphthalmia-associated transcription factor (Homo sapiens), O75030 | AlphaScreen MITF homodimerization, bead proximity signal | inhibition, % at 2.6 µM | hit rate 0.91% among 650,000 | AID 1259374, 2018; in the data active means inhibition above about 50%
FBW7 activator – FBW7 E3 ligase activators, primary screen, biochemical, AlphaScreen, human | F-box/WD repeat-containing protein 7 (Homo sapiens), Q969H0 | AlphaScreen FBW7–phospho-cyclin E peptide binding, activator screen | normalized activity (activation), % at 26.1 µM | hit rate 0.13% among 650,000; in the data active means normalized activity above about 1.9%;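 further: purified mutant Fbw7 with reduced substrate affinity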
GPR151 activ – activators of human GPR151, primary screen, cell-based, PathHunter beta-arrestin, luminescence; G-protein coupled receptor 151 (Homo sapiens), Q8TDV0; PathHunter beta-arrestin GPR151 cells; activation, % at 11.2 µM; hit rate 1% among 650,000; in the data active means activation above about 4.9%
Target sequence (Q8TDV0 whole entry, looked up): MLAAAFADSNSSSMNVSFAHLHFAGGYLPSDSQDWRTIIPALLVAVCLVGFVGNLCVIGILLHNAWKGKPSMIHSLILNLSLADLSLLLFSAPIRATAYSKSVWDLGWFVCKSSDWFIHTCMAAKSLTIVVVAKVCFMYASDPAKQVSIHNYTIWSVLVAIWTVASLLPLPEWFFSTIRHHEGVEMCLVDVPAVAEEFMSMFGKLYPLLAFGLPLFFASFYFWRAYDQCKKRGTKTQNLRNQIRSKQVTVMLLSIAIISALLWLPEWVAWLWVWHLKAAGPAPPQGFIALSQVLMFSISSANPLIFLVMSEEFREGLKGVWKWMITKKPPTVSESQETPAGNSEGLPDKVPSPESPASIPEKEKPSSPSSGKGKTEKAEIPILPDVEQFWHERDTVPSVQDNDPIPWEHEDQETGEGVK
TEAD-YAP block – TEAD-YAP interaction inhibition, primary screen, TEAD-YAP interaction inhibitor project, luminescence, HEK-TIYL cells | TEAD-Gal4/YAP UAS-luciferase luminescence | inhibition, % at 9.12 µM | hit rate 1.4% among 640,000 | AID 1259422, 2018; in the data active means inhibition above about 32%
A number is an active result; . = inactive. Sampled rows, rich in hits. Any-hit rate of the full collection: about 3.4%.

SMILES | MITF inh | FBW7 activator | GPR151 activ | TEAD-YAP block
CC(C)C(=O)NCc1ccc2[nH]c3c(c2c1)CCCC3 | . | . | . | .
CCN(CC)c1ccc(-c2c3cc(O)c(=O)cc-3oc3cc(O)c(O)cc23)cc1 | 110 | . | . | .
COc1ccc(CN2CCN(C)CC2)cc1OCc1ccccc1 | . | . | . | .
COc1ccc(C)cc1S(=O)(=O)NC1CCCCCC1 | . | . | . | .
CCC(C)(NC(=O)C(C)O)C(=O)Nc1c(C)cccc1C (configuration not stated) | . | . | . | .
COc1ccccc1C(=O)Nc1ccc(Nc2cc(-n3ccnc3)ncn2)cc1 | . | . | . | 37
O=C(N/N=C/c1ccc([N+](=O)[O-])cc1)c1n[nH]c2c1CCC2 | . | . | . | 54
CCOc1ccc2nc(NN)sc2c1 | . | . | . | .
Cc1cccc2cc(C#N)c(SCC(=O)N3CC(=O)Nc4ccccc43)nc12 | . | . | . | 53
COc1ccc(NC(=O)c2cc(S(=O)(=O)N3CCN(c4ccccn4)CC3)ccc2F)cc1 | . | 1.9 | . | .
Cc1cccc2cc(CN(CC3CCCO3)C(=O)C(F)(F)F)c3nnnn3c12 (configuration not stated) | . | . | . | .
CCOC(=O)c1c(NC(=O)CCSc2nnc3ccccn23)sc2c1CCCC2 | . | . | . | .
Cc1ccc(C2=C/C(=C\c3cccn3-c3ccccc3F)C(=O)O2)c(C)c1 | . | . | . | .
CC(C)(C)C(=O)N1CCC(c2nnc(-c3ccccc3)o2)CC1 | . | . | . | .
CC(C)n1cnc2c(Nc3ccccc3)nc(NC3CCC(O)CC3)nc21 (configuration not stated) | . | . | . | 68
CCn1c2ccccc2c2cc(NC(=O)C(=O)NCCCOC)ccc21 | . | . | . | 40
CC(=O)N(Cc1ccc(F)cc1)C1=C(NCc2ccccc2)C(=O)c2ccccc2C1=O | . | . | . | 59
c1ccc(Nc2nccn3c(-c4ccco4)cnc23)cc1 | . | . | . | 44
CC1=CC(C)(C)N(S(=O)(=O)c2ccc(F)cc2)c2ccc(C)cc21 | . | . | . | 44
O=S(=O)(NCc1ccncc1)c1ccc(S(=O)(=O)NC2CCCC2)cc1 | . | . | . | .
O=[N+]([O-])c1ccc(N/N=C/c2cccc(O)c2O)c(S(=O)(=O)N2CCOCC2)c1 | . | . | . | .
O=C(c1ccc(-n2cccc2)cc1)N1CCN(Cc2csc(-c3ccccc3)n2)CC1 | . | . | . | 60
O=C(Cn1ncc2c(=O)oc3ccccc3c21)N1CCN(c2cccc(Cl)c2)CC1 | . | . | . | 41.1
CCN(CCN(C)C)Cc1ccc(NC(C)=O)cc1 | . | . | . | .
O=c1c2ccccc2ncn1Cc1ccccc1Cn1cnc2ccccc2c1=O | . | . | . | .
SMILES | MITF inh | FBW7 activator | GPR151 activ | TEAD-YAP block
CCOc1ccc(C(=O)Nc2cccc(C)n2)cc1 | . | . | . | 43.0
CCOC(=O)c1c(NC(=O)c2ccc(C(F)(F)F)cc2)sc2c1CCCC2 | . | . | . | .
CC(=O)N1CCc2c(sc(NC(=O)c3ccc4c(c3)OCCO4)c2C#N)C1 | . | . | . | 39.6
Cc1ccccc1OCC(=O)N1CCCC1 | . | . | . | .
CCOC(=O)C1CCC(CN(Cc2ccc(Cl)cc2)S(=O)(=O)c2ccc(C)cc2)CC1 (configuration not stated) | . | . | . | .
Cc1ccnc(N2CCC(C(=O)Nc3ccccc3Br)CC2)n1 | . | 2.1 | . | .
O=Cc1ccc(-c2ccc(NC3CC3)nc2)cc1 | . | . | . | 34.2
COc1ccc(/C(C)=N/Nc2ccc(C(=O)O)cc2)c(OC)c1 | . | . | . | 48
CCCCCOc1ccc(C(=O)Nc2ccc(-c3nc4ccc(C)cc4s3)cc2)cc1 | . | . | . | .
COc1cccc(C=Nc2ccc3[nH]ncc3c2)c1O | . | 6.3 | . | .
NC(=O)c1cn(-c2ccccc2)nc1-c1ccc(Cl)cc1 | . | . | . | .
CCN(CC)C(=O)CN(C1CCCCC1)S(=O)(=O)c1ccc(Cl)cc1 | . | . | . | .
Nc1ccc(-c2nc3cc(N)ccc3s2)cc1 | . | . | . | 47
CN(C(=O)c1c[nH]c2ccc(S(=O)(=O)N3CCOCC3)cc2c1=O)C1CCCCC1 | . | . | . | .
Cc1[nH]n(-c2ccccc2)c(=O)c1/C=N/NC(=O)C1COc2ccccc2O1 (configuration not stated) | . | . | . | 36
COc1cc(-c2nc3ccc(C(=O)NCCc4ccccc4)cc3nc2-c2cc(OC)c(OC)c(OC)c2)cc(OC)c1OC | . | . | . | .
